From PubChem BioAssay
Only some compounds are listed: those with a hit (about 2.4% of all), similar ones and a draw of the others.
POLI inh – blocks human DNA polymerase iota activity. Q9UNA4. Pol iota fluorescent replication assay, 10 min. Potency, µM (series often up to 115 µM), without a hit: at the top dose activity, negative = inhibition, actives largely listed as inhibitors. hit rate 1% among 390,000. AID 588590
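Fluorescent replication assay read twice, at 0 min and 10 min after adding 50 nM (final) substrate. Enzyme (10 nM) and compounds were first incubated 15 min at room temperature; enzyme-free buffer wells were negative controls.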
WRN inhibitor – blocks human WRN helicase; Potency, µM (doses to about 114 µM), without a hit: at the top dose activity change, negative = inhibition, most hits filed as inhibitors; AID 651768; WRN helicase unwinding, fluorescent forked duplex, kinetic; Q14191; hit rate 0.46% among 360,000; further: on the % scale 0 is the no-effect control and ±100 the full control effect; nearly all actives have a fitted effect of over 55% in size
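WRN at 20 nM final was preincubated with compound for 15 min at room temperature; reaction started with 100 nM forked duplex oligonucleotide carrying fluorophore and quencher plus 2 mM ATP (final). Unwinding followed kinetically by red fluorescence (ex 525/em 598 nm).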
POLH inh – inhibitors of human DNA polymerase eta | recombinant Pol eta, fluorescent DNA replication assay | hit rate 1.2% among 390,000 | AID 588591 | Potency, µM (series often up to 114 µM), without a hit: at the top dose activity change, negative = inhibition, most hits filed as inhibitors | Q9Y253; further: on the % scale 0 is the no-effect control and ±100 the full control effect
Target sequence (Q9Y253 whole entry, looked up): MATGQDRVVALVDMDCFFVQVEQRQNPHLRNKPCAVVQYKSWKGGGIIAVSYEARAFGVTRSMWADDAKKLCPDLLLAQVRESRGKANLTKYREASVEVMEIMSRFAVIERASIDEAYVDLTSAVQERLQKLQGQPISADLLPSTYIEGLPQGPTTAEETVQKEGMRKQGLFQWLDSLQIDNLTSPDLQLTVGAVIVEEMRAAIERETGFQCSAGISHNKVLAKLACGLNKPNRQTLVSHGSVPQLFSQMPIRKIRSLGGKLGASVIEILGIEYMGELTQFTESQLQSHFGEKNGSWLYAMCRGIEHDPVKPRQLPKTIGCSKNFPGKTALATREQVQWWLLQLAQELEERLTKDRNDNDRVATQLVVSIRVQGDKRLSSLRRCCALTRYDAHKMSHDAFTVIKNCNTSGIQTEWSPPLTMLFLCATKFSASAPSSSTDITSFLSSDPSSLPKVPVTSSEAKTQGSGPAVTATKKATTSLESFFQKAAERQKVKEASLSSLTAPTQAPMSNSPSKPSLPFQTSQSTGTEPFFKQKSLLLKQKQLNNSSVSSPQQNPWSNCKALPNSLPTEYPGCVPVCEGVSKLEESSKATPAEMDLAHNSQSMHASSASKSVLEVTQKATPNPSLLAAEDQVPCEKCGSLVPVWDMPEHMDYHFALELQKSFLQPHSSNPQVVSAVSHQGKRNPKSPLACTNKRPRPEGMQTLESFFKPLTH
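Pol eta (10 nM) was preincubated with compounds for 15 min at room temperature, after which fluorescent replication substrate (50 nM final) was added to start the reaction. Fluorescence was read kinetically at 0 and 10 min.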
FEN1 inhibitor – inhibitors of human flap endonuclease 1; Potency, µM (series often up to 114 µM), for inactives: top-dose activity change, negative = inhibition, hits mostly inhibitors; P39748; hit rate 0.35% among 390,000; AID 588795; Recombinant FEN1 flap cleavage, fluorescence, 15 min; further: on the % scale 0 is the no-effect control and ±100 the full control effect; nearly all actives have a fitted effect of over 65% in size
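Concentration–response screening of FEN1 (10 nM): 15 min compound preincubation at room temperature, reaction started with 50 nM substrate and read at 0 and 15 min. Corrected, normalized data were fitted by a four-parameter Hill equation.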
POLB inh – inhibitors of human DNA polymerase beta. P06746. Potency, µM (series often up to 114 µM), without a hit: top-dose activity change, negative = inhibition, usual class: inhibitors. Pol beta primer extension/strand displacement, fluorescence kinetic. AID 485314. hit rate 1.3% among 340,000; further: on the % scale 0 is the no-effect control and ±100 the full control effect
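10 nM enzyme + cpd, 15 min RT; start with substrate 50 nM final; read 0 min and after 10 min RT. Corrected, normalized data; 4-parameter Hill curve fit.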
POLK inh – blocks human DNA polymerase kappa activity | hit rate 0.53% among 400,000 | purified Pol kappa, fluorescent DNA synthesis assay, 10 min | Potency, µM (top dose mostly 107 µM), without a hit: top-dose activity, negative = inhibition, usual class: inhibitors | AID 588579; further: on the % scale 0 is the no-effect control and ±100 the full control effect
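Readout: fluorescence, taken kinetically at 0 and 10 min. Conditions: 10 nM Pol kappa, 15 min RT compound preincubation, 50 nM substrate final. Controls: enzyme-free buffer wells.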
Starred values were filed as active, the others as inactive; ? = inconclusive; . = no result given; [ ] = remark or other dose. The call rests on the fitted dose curve; in most records, active means well fitted curve in the direction sought with a large enough effect; inconclusive means small, poorly fitted or top-dose-only effect, or another doubt; inactive means no such curve, though single readings can be large; an effect the other way counts as inactive or inconclusive. Potency means the concentration at half of the fitted maximal effect.

SMILES | POLI inh | WRN inhibitor | POLH inh | FEN1 inhibitor | POLB inh | POLK inh
CCS(=O)(=O)c1ccc2oc(Nc3cccc(OC)c3)nc2c1 | -10% | -6% | -12% | 2% | 35µM* | -5%
COc1ccc([C@@H]2CC(=O)c3c(O)cc(O[C@@H]4O[C@H](CO)[C@@H](O)[C@H](O)[C@H]4OC4O[C@@H](C)[C@H](O)[C@@H](O)[C@H]4O)cc3O2)cc1O (stereo not given in full) | . | . | . | . | . | 14%[60.1 µM]
COc1ccc(-c2noc(-c3nnn(-c4cc(C)ccc4C)c3N)n2)cc1 | -2% | . | -18% | -20% | 38% | -8%
Cc1ccc(C)n1-c1ccc(C(=O)NCC2CCCO2)cc1 (stereo not given) | ? | -10% | ? | -4% | 40µM* | -13%
COc1ccccc1NC(=O)CSc1nc2ncccc2[nH]1 | 28% | 1% | -8% | 8% | 35µM* | -7%
CCCNC(=S)N1CCN(C(c2ccccc2)c2ccccc2)CC1 | -9% | -7% | ? | ? | 56µM* | -11%
Cc1ccc(C(=O)Cn2c3c(sc2=N)CCCC3)cc1 | . | . | . | . | . | 0%[19.4 µM]
Cc1ccc(NCCC(=O)c2ccc(Cl)cc2)cc1C | 100µM* | 7% | 2% | -2% | 25% | 2%
Cc1ccc(NC(=O)c2ccccc2)cc1 | -1% | 1% | -2% | 1% | -2% | -11%
Cc1nn(-c2ccccc2)c(Cl)c1C(=O)NCc1cccs1 | ? | -7% | ? | -14% | 13µM* | -41%
CCN(CC)S(=O)(=O)c1ccc(C(=O)NCCSc2c(-c3ccc(F)cc3)[nH]c3ccccc23)cc1 | 9% | . | -14% | -11% | -9% | -21%
COC(=O)c1ccc(CSc2ccc3nnc(-c4ccc(F)cc4)n3n2)o1 | -4% | 10% | -3% | -6% | 0% | -3%
O=C(COC(=O)c1cc2c(s1)CCCC2)Nc1ccc(Cl)cn1 | 21% | 0% | -2% | -5% | -25% | 7%
Cc1nnc(NC(=O)C2CCN(S(=O)(=O)c3cc([N+](=O)[O-])ccc3Cl)CC2)o1 | 18% | 7% | -19% | 18% | . | 0%
CCOC(=O)C1Nc2ccc(Br)cc2C2C=CCC12 (stereo not given) | 45µM* | -21% | 79µM* | -20% | ? | ?
CN1CCc2nc3sc(C(=O)Nc4cccc(C#N)c4)c(N)c3cc2C1 | ? | . | . | 40µM* | -17% | 0%
CN=c1scc(-c2ccc([N+](=O)[O-])cc2)n1/N=C/c1ccco1 | 99% | -27% | -20% | 5% | 7% | -3%
CC(=O)N[C@@H](C(=O)O)C(C)(C)SN=O | . | . | . | . | . | -8%[19.4 µM]
CC(C)CSC1=NSC2=NC(=O)/C(=C\c3ccccc3)C(=N)N12 | ? | -16%[11.6 µM] | -28% | 5% | 1% | -2%
COC(=O)C1=C[C@@H](C(=O)OC)[C@@H]2C3=C(C(=O)[C@@]2(C)NC(=O)c2ccccc2)[C@H](C)[C@@H]2C(=O)N(c4ccccc4)C(=O)[C@@H]2[C@@H]3C1 | 21% | . | . | 3% | . | -10%
COc1ccccc1NC(=O)c1cccc(S(=O)(=O)N2CCOCC2)c1 | 7% | -9% | -16% | 38% | 0% | 0%
CCOC(=O)c1c(NC(=O)CSc2cn(CCNC(=O)c3ccc(OC)c(OC)c3)c3ccccc23)sc2c1CCC2 | 11% | . | -22% | 6% | -6% | 1%
N#CC1=C(S)N(c2ccccc2)C(c2ccc(-c3ccccc3Cl)o2)NC1=O (stereo not given) | 1% | -29% | 45µM* | -6% | -13% | -7%
CC(=O)c1cccc(NC(=O)c2cc3sc(Cl)cc3n2C)c1 | ? | . | -12% | 1% | -21% | ?
O=C(CCN1C(=O)/C(=C/c2cccs2)SC1=S)Nc1ccc(C(=O)O)c(O)c1 | 18% | -12%[11.6 µM] | 40µM* | -1% | ? | -3%
SMILES | POLI inh | WRN inhibitor | POLH inh | FEN1 inhibitor | POLB inh | POLK inh
CCC(C(=O)OCC(=O)c1ccc(OC)cc1OC)c1ccccc1 (stereo not given) | ? | -24% | 32µM* | -19% | . | -41%
O=C1OC2(c3cc(I)c(O)c(I)c3Oc3c2cc(I)c(O)c3I)c2c(Cl)c(Cl)c(Cl)c(Cl)c21 | . | . | . | . | . | 7.5µM*
Cc1ccc(C(=O)c2c(C)oc3c2C(=O)C(=O)c2ccccc2-3)cc1 | -45% | -35% | 45µM* | -23% | -25% | -4%
O=C1N=c2ccc(Br)cc2=C1c1sc(=S)n(NS(=O)(=O)c2ccccc2)c1O | 26% | -20%[11.6 µM] | -15% | 79µM* | -15% | -14%
CNC(=O)c1nc(C)n(-c2ccc(Cl)cc2Cl)n1 | 61% | 79µM* | -3% | -2% | -17% | 0%
Oc1c(Cl)cc(Cl)cc1C=Nc1ccc(N2CCOCC2)cc1 | 174% | ? | -19% | -1% | 31% | -7%
COc1ccccc1C(=O)NNC(=O)c1ccc2ccccc2c1 | 36% | -1% | -17% | 18% | 12% | 89µM*
CC(=O)NC(=S)Nc1ccc(NC(=S)NC(=O)/C=C/c2ccco2)cc1 | 32µM* | 3%[11.6 µM] | ? | -2% | ? | -31%
CCCn1c2ccccc2c2cnn(CC(=O)N(CCCOC(C)C)Cc3ccco3)c(=O)c21 | -2% | . | -12% | -24% | 30% | -10%
COc1ccccc1/C=C/C=N/NC(=O)c1cc(-c2ccco2)[nH]n1 | ? | -22% | ? | -2% | 25µM* | ?
CCOc1[nH]c(/N=C/c2ccc(OC)cc2)c(C#N)c1C#N | ? | . | . | 79µM* | . | -22%
COCCCNC(=O)c1ccc(Cn2c(=O)c3ccccc3n(CC(=O)Nc3c(C)cccc3C)c2=O)cc1 | 89µM* | . | -11% | 2% | 50µM* | -32%
Nc1nc(SCC(=O)Nc2ncc(Cl)cc2Cl)n[nH]1 | 79µM* | -12%[11.6 µM] | ? | 8% | . | -41%
CCNc1nc(NCC)n2c(SCC(=O)Nc3ccccc3Cl)nnc2n1 | -20% | -5% | -9% | 0% | . | -2%
Cc1ccc(-n2c(CCC(=O)O)ccc2-c2cccs2)cc1 | ? | -22% | ? | -6% | 35µM* | -14%
COCCCn1c(-c2ccco2)nc2ccccc2c1=O | 6% | 8% | -5% | 5% | 34% | 7%
O=C(N/N=C/c1ccncc1)c1ccc(-n2cccc2)cc1 | 79µM* | 3% | -9% | -1% | 40µM* | -2%
O=c1c2cc(N3CCOCC3)ccc2[nH]c(=S)n1Cc1ccco1 | 10µM* | ? | 89µM* | ? | ? | 79µM*
CCOC(=O)C1CCCN(C(=O)c2ccc(CS(=O)(=O)c3ccc(C)cc3)o2)C1 (stereo not given) | 32µM* | -25% | 18µM* | -2% | ? | -41%
